Test systems include EKVX NSCLC; SN12C renal; UO-31 renal; TK-10 renal; ACHN renal; CAKI-1 renal; A498 renal; CCRF-CEM leukemia; MOLT-4 leukemia; SR leukemia.
Assay in all cases: NCI-60 one-dose screen, 48 h (100 = growth as untreated, 0 = no growth, -100 = all killed)
Holding throughout (details): 10 µM unless noted

Compounds without any hit were thinned out: in the full panel of roughly 83,000, 20% have a hit.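 Method: cells in 96-well plates; compound added at one concentration; 48 h incubation; percent growth measured; values under 10 scored active.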 Values without a mark were called inactive. Calls of active or inactive are those of the source.

On to `Cc1ccc([N+](=O)[O-])cc1NC(=O)Nc1cccc(F)c1`, for which the growth with EKVX NSCLC is 48.6%; with SN12C renal, 88.9%; in the test on UO-31 renal, 67.7%; in the test on TK-10 renal, 69.1%; in the test on ACHN renal it was 67.7%; in the test with CAKI-1 renal, 53.4%. Besides, the growth in the test on A498 renal was 78.3%; with CCRF-CEM leukemia, 54.4%; in the test on MOLT-4 leukemia it was 62%; in the test with SR leukemia, 62.6%.
On to `CCOC(=O)C1=C(C)N2C(=NC3=C(CCC/C3=C\c3ccc(Cl)cc3)C2c2ccc(Cl)cc2)S1` (stereo not given), for which the growth in the test on EKVX NSCLC was 64.6%; in the test on SN12C renal, 58.1%; with UO-31 renal, 53.9%; in the test on TK-10 renal it was 58.2%; with ACHN renal, 16.6%; in the test with CAKI-1 renal it was 62.3%. Also, the growth in the test with A498 renal was 3.17% (active); in the test with CCRF-CEM leukemia, -17% (active); in the test on MOLT-4 leukemia, -3.87% (active); in the test with SR leukemia it was -8.47% (active).
On to `O=C(Nc1nc2ccccc2s1)c1cc(-c2ccc(F)cc2)n2nc(-c3ccccc3)cc2n1`, for which the growth is 68.8% in the test on EKVX NSCLC; 57.5% in the test with SN12C renal; 51.4% in the test with UO-31 renal; 129% in the test with TK-10 renal; 13.5% in the test with ACHN renal; 53.2% in the test on CAKI-1 renal. For the same compound, the growth in the test with A498 renal is -9.36% (active); with CCRF-CEM leukemia, 21.6%; in the test on MOLT-4 leukemia, 61.9%; in the test on SR leukemia it was 18.6%.
With `CN1CCCC1c1cccnc1` (stereo not given), the growth was 123% with EKVX NSCLC; 94.2% with SN12C renal; 97% in the test on UO-31 renal; 132% in the test with TK-10 renal; 99% in the test with ACHN renal; 120% in the test on CAKI-1 renal. For the same compound, the growth in the test with A498 renal is 94.1%; in the test with CCRF-CEM leukemia, 70%; in the test on MOLT-4 leukemia, 101%; in the test with SR leukemia it was 85.7%.
As to `CCC(CC)NCCCCCNc1cc(OC)cc2cccnc12`, the growth in the test on EKVX NSCLC was 104%; in the test with SN12C renal it was 87.2%; with UO-31 renal, 71.2%; with TK-10 renal it was 83.5%; in the test on ACHN renal, 94.8%; in the test with CAKI-1 renal, 97.2%. In addition, the growth was 72.7% in the test on A498 renal, 114% with CCRF-CEM leukemia, 98.1% in the test on MOLT-4 leukemia and 109% with SR leukemia.
In the case of `O=C1C2C3C=CC(O3)C2C(=O)N1Nc1ccccc1` (stereo not given), the growth in the test on EKVX NSCLC was 101%; in the test on SN12C renal it was 107%; with UO-31 renal it was 101%; with TK-10 renal, 103%; in the test with ACHN renal, 103%; in the test on CAKI-1 renal, 93.5%. Besides, the growth in the test on A498 renal was 68.1%; in the test with CCRF-CEM leukemia, 96.1%; with MOLT-4 leukemia it was 101%; with SR leukemia it was 126%.
Consider `CO[C@H]1/C=C/O[C@@]2(C)Oc3c(C)c(O)c4c(O)c(c(/C=N/N5CCN(C)CC5)c(O)c4c3C2=O)NC(=O)/C(C)=C\C=C\C(C)[C@H](O)[C@@H](C)[C@@H](O)[C@@H](C)[C@@H](OC(C)=O)[C@@H]1C` (stereo not given in full), for which the growth with EKVX NSCLC is 91.7%; in the test on SN12C renal it was 105%; with UO-31 renal, 88%; in the test with TK-10 renal, 98.6%; with ACHN renal, 82.1%; in the test with CAKI-1 renal, 90.4%. Further, the growth with A498 renal was 103%; with CCRF-CEM leukemia, 101%; with MOLT-4 leukemia it was 102%; in the test with SR leukemia, 105%.
In the case of `O=C1NCN(CCO)CN1`, the growth with EKVX NSCLC is 98.9%; in the test with SN12C renal it was 96.5%; in the test with UO-31 renal, 97.2%; with TK-10 renal it was 107%; in the test on ACHN renal, 104%; with CAKI-1 renal, 92.8%. In addition, the growth in the test on A498 renal was 106%; with CCRF-CEM leukemia, 99.7%; in the test with MOLT-4 leukemia it was 121%; with SR leukemia it was 122%.
As to `COc1cc(C2CC(c3ccc(C)cc3)=NN2C(C)=O)ccc1Oc1ccnc2cc(Cl)ccc12` (stereo not given), the growth is 63.3% with EKVX NSCLC; 77.5% in the test on SN12C renal; 61.6% in the test on UO-31 renal; 11.1% with TK-10 renal; 32.2% with ACHN renal; 58.1% in the test with CAKI-1 renal. The growth with A498 renal is 64.3%; in the test with CCRF-CEM leukemia, 74.5%; in the test on MOLT-4 leukemia, 86.8%; with SR leukemia, 35.1%.
With `Cc1nnc(Nc2ccc(NC(=O)Nc3ccc(Cl)cc3)cc2)c2ccccc12`, the growth in the test with EKVX NSCLC is 44.2%; in the test on SN12C renal, 60.1%; in the test with UO-31 renal it was 51.2%; in the test with TK-10 renal, 51.7%; with ACHN renal, 58.8%; in the test with CAKI-1 renal, 33.9%. Further, the growth in the test on A498 renal was 35.4%; in the test with CCRF-CEM leukemia it was 11%; with MOLT-4 leukemia, 9.76% (active); in the test with SR leukemia, -3.51% (active).
Consider `CCCCSc1cc(C)nc(N)n1`, for which the growth in the test on EKVX NSCLC is 97.2%; with SN12C renal, 92.1%; with UO-31 renal, 45.5%; in the test with TK-10 renal it was 93.8%; in the test with ACHN renal it was 96.9%; in the test on CAKI-1 renal, 97.6%. For the same compound, the growth is 92.8% in the test on A498 renal, 91.7% with CCRF-CEM leukemia, 102% in the test with MOLT-4 leukemia and 98% with SR leukemia.
As to `CCN(CC)c1ccc(N=Nc2cc(Cl)ccc2Cl)c(NC(=O)CCC(=O)O)c1`, the growth in the test on EKVX NSCLC is 79.7%; with SN12C renal, 91.4%; in the test with UO-31 renal, 60.9%; with TK-10 renal, 121%; with ACHN renal it was 88.8%; with CAKI-1 renal it was 93.4%. Also, the growth is 80.1% in the test on A498 renal, 103% in the test on CCRF-CEM leukemia, 95.1% in the test with MOLT-4 leukemia and 98.4% in the test with SR leukemia.
With `CCC1=C(c2ccc(OC)cc2)C(C)(C)Oc2c1ccc(O)c2CN1CCCC1`, the growth was 88.8% in the test on EKVX NSCLC; 51.8% with SN12C renal; 31.3% with UO-31 renal; 57.3% in the test on TK-10 renal; 57.5% in the test on ACHN renal; 44.5% in the test on CAKI-1 renal. Moreover, the growth in the test with A498 renal is 58.4%; with CCRF-CEM leukemia it was 21.2%; in the test on MOLT-4 leukemia, 14.3%; in the test with SR leukemia it was -4.25% (active).
For the compound `Cc1cc(C(=O)O)c(C)cc1C(=O)O`, the growth in the test with EKVX NSCLC was 122%; with SN12C renal it was 106%; in the test on UO-31 renal it was 73.5%; in the test on TK-10 renal it was 115%; in the test with ACHN renal, 112%; with CAKI-1 renal, 102%. Besides, the growth was 103% in the test on A498 renal, 101% in the test on CCRF-CEM leukemia, 87.7% in the test on MOLT-4 leukemia and 105% in the test on SR leukemia.

Source of the values: PubChem BioAssay (NCI).
